Common to all, as to conditions: mRNA level, 48 h; actives raise or lower the signal
Read-out in assay [1]: Lipase C (LIPC), LIPC (gene 3990)
Put plainly: LTEA_HepaRG_LIPC: Life Technologies and Expression Analysis (LTEA) Assay for Lipase C (LIPC) using HepaRG (AID 2283514). The method in brief: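 Read-out is LIPC transcript level by TaqMan qRT-PCR, normalized to three housekeeping genes, after 48 h chemical treatment of human HepaRG liver cells. Curves span eight concentrations topping at 100 uM; activity in either direction scored relative to 0.5% DMSO.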

Read-out in assay [2]: Lipoprotein lipase (LPL), LPL (gene 4023)
Put plainly: LTEA_HepaRG_LPL: Life Technologies and Expression Analysis (LTEA) Assay for Lipoprotein lipase (LPL) using HepaRG (AID 2283515). The method in brief: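 Read-out is LPL transcript level by qRT-PCR, normalized to three housekeeping genes and fitted bidirectionally against the DMSO control. Human HepaRG cells received chemicals for 48 h at up to 100 uM.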

Read-out in assay [3]: MicroRNA 122 (MIR122), gene 406906
Put plainly: LTEA_HepaRG_MIR122: Life Technologies and Expression Analysis (LTEA) Assay for MicroRNA 122 (MIR122) using HepaRG (AID 2283516). Further: the transcript read is the microRNA miR-122. The method in brief:
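HepaRG plated 48 h, switched to serum-free induction medium, then treated in duplicate for 48 h (100 uM top, half-log steps, 0.5% DMSO vehicle). RNA isolated, qRT-PCR performed, concentration-response fitted both directions relative to DMSO.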

Read-out in assay [4]: matrix metalloproteinase-10 (MMP10), MMP10 (gene 4319)
Put plainly: LTEA_HepaRG_MMP10: Life Technologies and Expression Analysis (LTEA) Assay for matrix metalloproteinase-10 (MMP10) using HepaRG (AID 2283517). An outline of the steps:
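Gain or loss of MMP10 mRNA is fitted relative to the 0.5% DMSO vehicle. The human hepatic line HepaRG receives a 48-hour serum-free exposure, in duplicate, with a maximum concentration of 100 uM.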

Read-out in another assay: MYC, MYC (gene 4609)
Put plainly: LTEA_HepaRG_MYC: Life Technologies and Expression Analysis (LTEA) Assay for MYC using HepaRG (AID 2283518). An outline of the steps:
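Cells are thawed, plated and cultured 48 h, then treated for 48 h with test chemicals (eight half-log concentrations from 100 uM, 0.5% DMSO vehicle). RNA is isolated and MYC expression quantified by qRT-PCR against three housekeeping genes.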

Read-out in assay [5]: matrix metalloproteinase-3 (MMP3), MMP3 (gene 4314)
Put plainly: LTEA_HepaRG_MMP3: Life Technologies and Expression Analysis (LTEA) Assay for matrix metalloproteinase-3 (MMP3) using HepaRG (AID 2283519). An outline of the steps: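 HepaRG, human; 48 h dosing, 8 conc. (max 100 uM, half-log), duplicate, 0.5% DMSO. Readout: MMP3 transcript by Fluidigm TaqMan qRT-PCR, ACTB/GAPDH/POLR2A-normalised. Gain or loss fitted vs DMSO.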

Read-out in assay [6]: Paternally Expressed 10 (PEG10), PEG10 (gene 23089)
Put plainly: LTEA_HepaRG_PEG10: Life Technologies and Expression Analysis (LTEA) Assay for Paternally Expressed 10 (PEG10) using HepaRG (AID 2283520). The method in brief: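 HepaRG, 48 h post-plating → serum-free induction medium → 48 h chemical exposure (duplicate, 8-pt, max 100 uM, half-log, 0.5% DMSO) → lysis in RLT → TaqMan qRT-PCR for PEG10, ACTB/GAPDH/POLR2A normalisation.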

Read-out in assay [7]: Nuclear factor NF-kappa-B p105 subunit (Homo sapiens) (UniProt P19838)
Put plainly: LTEA_HepaRG_NFKB1: Life Technologies and Expression Analysis (LTEA) Assay for Nuclear Factor Kappa B Subunit 1 (NFKB1) using HepaRG (AID 2283521). The method in brief:
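Differentiated human HepaRG cells in serum-free induction medium with 0.5% DMSO were exposed for 48 h to eight half-log concentrations, top 100 uM, in duplicate. NFKB1 mRNA measured by Fluidigm TaqMan qRT-PCR, normalised to ACTB, GAPDH and POLR2A; bidirectional fit versus DMSO.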

Read-out in assay [8]: Protein phosphatase 2A (PPP2R4), PTPA (gene 5524)
Put plainly: LTEA_HepaRG_PPP2R4: Life Technologies and Expression Analysis (LTEA) Assay for Protein phosphatase 2A (PPP2R4) using HepaRG (AID 2283522). An outline of the steps: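 Readout is PPP2R4 transcript level by microfluidic qRT-PCR after 48 h chemical treatment of human HepaRG liver cells. Concentrations spanned 100 uM downward in half-log steps; gain or loss of signal was fitted relative to DMSO.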

Read-out in assay [9]: Phosphatase and tensin (PTEN), PTEN (gene 5728)
Put plainly: LTEA_HepaRG_PTEN: Life Technologies and Expression Analysis (LTEA) Assay for Phosphatase and tensin (PTEN) using HepaRG (AID 2283523). The method in brief:
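Read-out is PTEN transcript level by multiplexed TaqMan qRT-PCR after 48 h chemical treatment of human HepaRG cultures in serum-free induction medium. Concentrations spanned 100 uM downward in half-log steps, 0.5% DMSO throughout; activity fitted in both directions against vehicle.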

SMILES strings stand for the structures. Calls of active or inactive are those of the source. How the source made its calls: active means hit-call score of the fitted dose curve at least 0.9, where 1 is the maximum; inactive means score below 0.9.

Nuclear factor NF-kappa-B p105 subunit (Homo sapiens), sequence (P19838 whole entry, looked up): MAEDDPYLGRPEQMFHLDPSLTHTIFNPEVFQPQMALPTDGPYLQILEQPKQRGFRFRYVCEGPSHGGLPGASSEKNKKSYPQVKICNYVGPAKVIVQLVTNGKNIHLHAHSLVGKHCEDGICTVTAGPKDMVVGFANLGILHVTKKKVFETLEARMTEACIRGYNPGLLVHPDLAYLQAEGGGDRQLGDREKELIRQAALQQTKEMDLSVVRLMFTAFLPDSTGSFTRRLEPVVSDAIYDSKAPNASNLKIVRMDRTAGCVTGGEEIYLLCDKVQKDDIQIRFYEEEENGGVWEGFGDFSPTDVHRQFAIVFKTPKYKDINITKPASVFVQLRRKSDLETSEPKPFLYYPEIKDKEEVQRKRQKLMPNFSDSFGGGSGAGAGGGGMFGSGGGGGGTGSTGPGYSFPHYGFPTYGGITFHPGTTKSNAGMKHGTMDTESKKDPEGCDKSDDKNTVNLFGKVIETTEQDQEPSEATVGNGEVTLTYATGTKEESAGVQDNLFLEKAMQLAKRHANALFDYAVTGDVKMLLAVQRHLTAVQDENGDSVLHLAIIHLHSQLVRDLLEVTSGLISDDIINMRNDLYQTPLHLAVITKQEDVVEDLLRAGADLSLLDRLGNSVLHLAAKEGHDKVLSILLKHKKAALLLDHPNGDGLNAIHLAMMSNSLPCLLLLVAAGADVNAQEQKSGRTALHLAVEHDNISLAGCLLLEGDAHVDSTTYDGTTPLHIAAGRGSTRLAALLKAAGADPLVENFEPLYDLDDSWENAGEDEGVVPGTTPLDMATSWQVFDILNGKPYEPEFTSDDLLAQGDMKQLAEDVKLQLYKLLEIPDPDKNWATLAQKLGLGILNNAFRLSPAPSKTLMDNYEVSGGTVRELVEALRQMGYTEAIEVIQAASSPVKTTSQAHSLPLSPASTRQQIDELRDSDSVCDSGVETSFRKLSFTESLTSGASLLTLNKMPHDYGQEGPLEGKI

Take `ClCCOCCCl`: the outcome in assay [1] was “inactive”; in [2], “inactive”; in assay [3], “inactive”; in assay [4] it was “inactive”; in the assay with MYC, MYC (gene 4609) it was “inactive”; in assay [5] it was “inactive”. The result in assay [6], in [7], in assay [8] and in assay [9] was inactive.
In the case of `[As]#[In]`, the outcome is “inactive” in assay [1]; “inactive” in assay [2]; “inactive” in [3]; “inactive” in [4]; “inactive” in the assay with MYC, MYC (gene 4609); “inactive” in assay [5]. Moreover, the result in [6], in assay [7], in assay [8] and in assay [9] was inactive.
Take `O=Cc1ccco1`: the outcome in assay [1] was “inactive”; in assay [2], “inactive”; in assay [3] it was “inactive”; in assay [4] it was “inactive”; with MYC, MYC (gene 4609), “inactive”; in assay [5], “inactive”. The outcome in assay [6], in [7], in assay [8] and in [9] was inactive.
For the compound `CCN(CC)CCO`, the outcome in assay [1] is “inactive”; in assay [2] it was “inactive”; in assay [3] it was “inactive”; in [4], “inactive”; with MYC, MYC (gene 4609), “inactive”; in assay [5] it was “inactive”. For the same compound, the compound was classed as inactive in [6], in [7], in assay [8] and in [9].
As for `O=C(N[C@H](c1ccccc1)[C@@H]1CN2CCC1CC2)c1c(Cl)ccc(C(F)(F)F)c1Cl`, in [1], the compound was called inactive. Also, the AC50 in [2] is 11.1 µM (active); in [3] it was 46.2 µM (active); in [4], 69.4 µM (active); in the assay with MYC, MYC (gene 4609) it was 68.4 µM (active); in assay [5], 73.6 µM (active); in assay [6] it was 26.8 µM (active). In addition, the AC50 in [7] is 71.5 µM (active); in assay [8] it was 75.3 µM (active); in assay [9], 77.8 µM (active).
Consider `CCC(C)c1ccc(O)cc1` (stereo unspecified), for which the outcome in assay [1] is “inactive”; in assay [2] it was “inactive”; in assay [3], “inactive”; in assay [4], “inactive”; with MYC, MYC (gene 4609) it was “inactive”; in [5] it was “inactive”. The compound was called inactive in assay [6], in assay [7], in assay [8] and in assay [9].
For the compound `Nc1ccc(Cl)cc1N`, the AC50 was 17.3 µM (active) in assay [1]; 13.2 µM (active) in assay [2]; 21 µM (active) in [3]; 13.4 µM (active) with MYC, MYC (gene 4609); 30.1 µM (active) in [5]; 14.2 µM (active) in assay [6]. Moreover, the figures for the AC50 in assay [7], in [8] and in [9] were 12.5 µM (active), 26.3 µM (active) and 32.6 µM (active), respectively. The call in assay [4] was inactive.
On to `Cn1cc(-c2ccccc2)c(=O)c(-c2cccc(C(F)(F)F)c2)c1`, for which the outcome is “inactive” in [1]; “inactive” in assay [2]; “inactive” in assay [3]; “inactive” in assay [4]; “inactive” with MYC, MYC (gene 4609); “inactive” in assay [5]. The outcome in [7], in assay [8] and in [9] was inactive. Also, the AC50 in assay [6] was 23.5 µM (active).
With `Cc1cccc(N)c1N`, the AC50 is 58.7 µM (active) in assay [1], 35.8 µM (active) in assay [2], 50 µM (active) in assay [3] and 50 µM (active) in [6]. Also, the outcome in assay [4] was “inactive”; in the assay with MYC, MYC (gene 4609), “inactive”; in [5], “inactive”; in assay [7] it was “inactive”; in [8] it was “inactive”; in [9], “inactive”.
Consider `Clc1ccc(C(c2ccc(Cl)cc2)C(Cl)(Cl)Cl)cc1`, for which the AC50 in [1] is 84.5 µM (active); in assay [2], 50 µM (active). The outcome in [3] is “inactive”; in assay [4], “inactive”; with MYC, MYC (gene 4609) it was “inactive”; in [5], “inactive”; in [6], “inactive”; in assay [7] it was “inactive”. The result in assay [8] and in assay [9] was inactive.
Regarding `COC(=O)c1ccccc1N`, the outcome in assay [1] was “inactive”; in assay [2], “inactive”; in assay [3] it was “inactive”; in assay [4], “inactive”; with MYC, MYC (gene 4609), “inactive”; in [5], “inactive”. The call in assay [6], in [7], in assay [8] and in [9] was inactive.
For `O=[N+]([O-])c1ccc(Oc2ccc(Cl)cc2Cl)cc1`, the compound was called inactive in [1], in [2], in assay [3], in [4], in assay [5] and in assay [7]. For the same compound, the compound was classed as inactive in assay [8] and in assay [9]. Also, the AC50 with MYC, MYC (gene 4609) was 32.8 µM (active); in assay [6] it was 50 µM (active).
On to `ClC1=C(Cl)C2(Cl)C3C(Cl)C=CC3C1(Cl)C2(Cl)Cl` (stereo unspecified), for which the compound was called inactive in assay [1], in assay [2], in assay [3], in assay [4], in assay [5] and in assay [6]. The compound was classed as inactive in assay [7], in assay [8] and in assay [9]. Moreover, the AC50 with MYC, MYC (gene 4609) is 37.1 µM (active).
Take `CC(C)N(Cc1ccccc1)C(=O)C(C)(C)C`: the outcome in assay [1] is “inactive”; in [2], “inactive”; in assay [3], “inactive”; in assay [4], “inactive”; with MYC, MYC (gene 4609), “inactive”; in assay [5], “inactive”. The compound was called inactive in assay [7], in assay [8] and in assay [9]. Also, the AC50 in [6] is 28.8 µM (active).
With `CCOc1cccc(C2(N3CCN(c4ccccc4)CC3)CCC(C)CC2)c1` (stereo unspecified), the outcome was “inactive” in assay [1]; “inactive” in assay [2]; “inactive” in assay [3]; “inactive” in assay [4]; “inactive” in the assay with MYC, MYC (gene 4609); “inactive” in assay [6]. Further, the result in assay [8] was inactive. In addition, the AC50 in assay [5] is 89.9 µM (active).
Regarding `C[N+](C)(C)CC1CO1` (stereo unspecified), the outcome in assay [1] is “inactive”; in assay [2], “inactive”; in assay [3], “inactive”; in [4] it was “inactive”; with MYC, MYC (gene 4609) it was “inactive”; in assay [5], “inactive”. Besides, the compound was classed as inactive in assay [6] and in assay [8].
Consider `c1ccc(C2CO2)cc1` (stereo unspecified), for which the outcome in assay [1] was “inactive”; in [2], “inactive”; in assay [3], “inactive”; in [4], “inactive”; with MYC, MYC (gene 4609) it was “inactive”; in assay [5], “inactive”. The compound was classed as inactive in assay [6] and in assay [8].
Turning to `CC(C)COC(=O)c1ccccc1C(=O)OCC(C)C`, the outcome is “inactive” in assay [1]; “inactive” in [2]; “inactive” in [3]; “inactive” in [4]; “inactive” with MYC, MYC (gene 4609); “inactive” in assay [5]. In addition, the call in [6], in assay [8] and in assay [9] was inactive.
For `CS(=O)(=O)NC(=O)c1cc(Oc2ccc(C(F)(F)F)cc2Cl)ccc1[N+](=O)[O-]`, the outcome in [1] was “inactive”; in assay [2] it was “inactive”; in assay [3], “inactive”; in assay [4] it was “inactive”; in the assay with MYC, MYC (gene 4609), “inactive”; in assay [5], “inactive”. Moreover, the compound was classed as inactive in assay [8] and in assay [9]. Also, the AC50 in assay [6] was 31 µM (active).
As to `COc1cc(C=O)cc2c1[C@H](COC(N)=O)[C@]1(OC(C)=O)ON2C[C@H]2[C@@H]1N2C(C)=O`, the outcome is “inactive” in assay [1]; “inactive” in assay [3]; “inactive” with MYC, MYC (gene 4609); “inactive” in assay [6]; “inactive” in assay [8]. Besides, the AC50 in assay [2] is 0.272 µM (active); in assay [4], 1.58 µM (active); in assay [5] it was 1.44 µM (active); in assay [9], 29.9 µM (active).

As usually defined, the AC50 is the midpoint of the concentration-response curve, whichever way the signal moves.
